Test results published in PubChem BioAssay (EPA / NIEHS).
Where “and” joins values, the source holds several entries; their conditions need not be identical. Equal values may be shown once. Calls of active or inactive are those of the source. Rule for the calls: active = hit-call score of the fitted dose curve at least 0.9, where 1 is the maximum; inactive = score below 0.9.

read-out: Urokinase-type plasminogen activator receptor (uPAR), PLAUR (gene 5329); assay: BSK_4H_uPAR: BioMAP Diversity Plus: 4H Assay for Urokinase-type plasminogen activator receptor (uPAR) Biomarker Activity (AID 2283030); settings: primary human endothelial cells (HUVEC); actives raise or lower the signal
Experimental: BSK_4H is a cell-based, multiplexed-readout assay that uses umbilical vein endothelium, a human vascular primary cell, with measurements taken at 24 hours after chemical dosing in a 96-well plate.BSK_4HAR is an assay component measured in the BSK_4H assay. It measures uPAR antibody related to regulation of gene expression using ELISA technology.Data from the assay component BSK_4HAR was analyzed into 1 assay endpoint. This assay endpoint, BSK_4HAR, was analyzed with bidirectional fitting relative to DMSO as the negative control and baseline of activity. Using a type of binding reporter, gain or loss-of-signal activity can be used to understand changes in the signaling as they relate to the gene PLAUR. Furthermore, this assay endpoint can be referred to as a primary readout, because this assay has produced multiple assay endpoints where this one serves a signaling function. To generalize the intended target to other relatable targets, this assay endpoint is annotated to the cytokine intended target family, where the subfamily is plasmogen activator.
The levels of cell surface (or secreted, indicated by the prefix "s") biomarker endpoints were measured by ELISA. Overt cytotoxicity to cells in confluent adherent cultures (all systems other than the BT system) was assessed by measuring total protein levels using sulforhodamine B (SRB) staining in parallel cultures at the time of biomarker measurements, indicated as SRB endpoints. For proliferation assays for adherent cell types, individual cell types are cultured at sub-confluence and relative cell numbers quantified by SRB staining at time points optimized for each system (48 h: 3C and CASM3C systems; 72 h: BT and HDF3CGF systems; 96 h: SAg system). SRB was performed by staining cells with 0.1% SRB after fixation with 10% TCA and reading wells at 560 nm.Viability and proliferation of PBMC (T cells) was quantified by Alamar Blue reduction for the SAg and BT systems. For PBMC viability (referred to as PBMC Cytotoxicity within the assay endpoint names), cells were plated (75,000/well in a 96-well plate) and then chemical samples added for 1 h before addition of activators, SEB and TSST-1 (20 ng/mL final concentration each). Cells were incubated for 90 h. Then, Alamar Blue (20 uL/well) (Invitrogen, Cat DAL1100) was added for 6 h, and the plates were read with a fluorescence microplate reader at 546/580 nm (excitation/emission). For PBMC proliferation, cells were plated and activated as above but incubated for only 16 h prior to addition of Alamar Blue. Plates were read after 6 h.

Q: With `COc1ccc(C(=O)/C(Br)=C\C(=O)O)cc1` as the compound, how does the AC50 read?
A: The AC50 was 32.5 µM (active) and 32.2 µM (active).

Q: `CC/C=C\C/C=C\C/C=C\CCCCCCCC(=O)OC` was tested. Which AC50 did it give?
A: The AC50 was 30.9 µM (active).

Q: `C1CNCCN1` was tested. Which outcome did it give?
A: The outcome was “inactive”.

Q: With `Oc1ccc(/C=C/c2cc(O)cc(O)c2)cc1` as the compound, how does the AC50 read?
A: Its AC50 is 1.24 µM (active).

Q: Which outcome does the source give for `CC1(C)CC(O)CC(C)(C)N1[O]` here?
A: The outcome was “inactive”.

Q: Which AC50 does the source give for `CCCCCCCCCCCC(=O)N(C)CC(=O)O` here?
A: Its AC50 is 19.5 µM (active) and 13.4 µM (active).

Q: For `Cc1c(O)cccc1O`, which outcome is on record?
A: The outcome was “inactive”.

Q: With `Oc1c(Cl)cc(Cl)c(Cl)c1Cl` as the compound, how does the AC50 read?
A: Its AC50 is 20 µM (active).

Q: `CCCCCCCCC(CO)CCCCCC` (stereo not given) was tested. Which AC50 did it give?
A: The AC50 was 2.51 µM (active).

Q: `Cc1ccc([N+](=O)[O-])cc1N` was tested. Which outcome did it give?
A: The outcome was “inactive”.

Q: For `CCCCCC1=CCCC1=O`, which outcome is on record?
A: The outcome was “inactive”.

Q: How did the AC50 turn out when `C=CC(=O)OCC(C)OCC(C)OCC(C)OC(=O)C=C` (stereo not given) was run?
A: The AC50 was 31.1 µM (active).

Q: For `CCC1(C)C(=O)N(Cl)C(=O)N1Cl` (stereo not given), which outcome is on record?
A: The outcome was “inactive”.

Q: `CC(C)CCCCCOC(=O)CS` was tested. Which outcome did it give?
A: The outcome was “inactive”.

Q: For `C[N+](C)(C)CCCNS(=O)(=O)C(F)(F)C(F)(F)C(F)(F)C(F)(F)C(F)(F)C(F)(F)C(F)(F)C(F)(F)F`, which outcome is on record?
A: The outcome was “inactive”.

Q: `CCCCCCOC(=O)CCCCC(=O)OCCCCCC` was tested. Which outcome did it give?
A: Its outcome is “inactive”.

Q: `Nc1nc(N)nc(-c2ccccc2)n1` was tested. Which outcome did it give?
A: Its outcome is “inactive”.

Q: For `CCCCC1C(=O)N(c2ccccc2)N(c2ccccc2)C1=O`, which outcome is on record?
A: Its outcome is “inactive”.

Q: Which outcome does the source give for `O=C1CCCCCCCCCCCN1` here?
A: The outcome was “inactive”.

Q: Which outcome does the source give for `CCCC(C)C(=O)OCC` (stereo not given) here?
A: Its outcome is “inactive”.

Q: With `O=C1CCCCCCCCCCC1` as the compound, how does the outcome read?
A: Its outcome is “inactive”.

Q: `Clc1cc(Cl)c(Cl)c(Cl)c1Cl` was tested. Which outcome did it give?
A: Its outcome is “inactive”.

Q: `CC(C)C(=O)OCCc1ccccc1` was tested. Which outcome did it give?
A: Its outcome is “inactive”.

Q: How did the outcome turn out when `O=C(Oc1ccccc1)c1ccccc1C(=O)Oc1ccccc1` was run?
A: The outcome was “inactive”.

Q: Which outcome does the source give for `CCCCCCC=O` here?
A: The outcome was “inactive”.

Q: For `O=C(Cl)c1c(Cl)c(Cl)c(C(=O)Cl)c(Cl)c1Cl`, which outcome is on record?
A: Its outcome is “inactive”.

Q: Which outcome does the source give for `CCOC(=O)/C=C\C(=O)OCC` here?
A: The outcome was “inactive”.

Q: Which AC50 does the source give for `c1ccc(Nc2cccc3ccccc23)cc1` here?
A: Its AC50 is 35.4 µM (active) and 35.1 µM (active).

Q: For `CC(Cl)COP(=O)(OCC(C)Cl)OCC(C)Cl` (stereo not given), which outcome is on record?
A: Its outcome is “inactive”.

Q: With `C=CC(=O)NC(C)(C)C` as the compound, how does the outcome read?
A: Its outcome is “inactive”.

Q: Which outcome does the source give for `CC1=CC=C(C(C)C)CC1` here?
A: The outcome was “inactive”.

Q: With `CC(C)[N+](C)(CCOC(=O)C1c2ccccc2Oc2ccccc21)C(C)C` as the compound, how does the outcome read?
A: The outcome was “inactive”.

Q: For `CC=C(C)C=CC=C(C)C`, which outcome is on record?
A: The outcome was “inactive”.

Q: Which outcome does the source give for `CC(CCC(=O)O)(c1ccc(O)cc1)c1ccc(O)cc1` here?
A: The outcome was “inactive”.

Q: For `Nc1ccc(C(=O)O)cc1`, which outcome is on record?
A: Its outcome is “inactive”.

Q: How did the outcome turn out when `O=C(O)C(F)(F)C(F)(F)C(F)(F)C(F)(F)C(=O)O` was run?
A: Its outcome is “inactive”.

Q: `Fc1ccc(Br)cc1` was tested. Which outcome did it give?
A: Its outcome is “inactive”.

Q: For `CC(C)c1cccc(C(C)C)c1N`, which outcome is on record?
A: Its outcome is “inactive”.

Q: For `CC=C(C)C(C)=O`, which outcome is on record?
A: The outcome was “inactive”.

Q: For `CCOC(=O)C1=NOC(c2ccccc2)(c2ccccc2)C1`, which outcome is on record?
A: The outcome was “inactive”.
